Results as given in PubChem BioAssay AID540333 (Southern Research Specialized Biocontainment Screening …, 2011).
Hit rate of the full screen: of about 10,000 compounds, about 320 (3.2%) were called active. Cut-off read from the data, not from the text of the source: active = CPE inhibition mostly above about 9.1% (no sharp cut-off); inactive = mostly below about 7.2%. The list comes from a sample in which actives are over-represented; it also holds similar structures and randomly drawn compounds.

Assay: Dengue virus cytopathic effect inhibitors, cell-based, CPE readout, HTS (AID 540333)
Conditions: Dengue virus CPE inhibition in host cells, at 20 µM; hits give high values

Row | Structure (SMILES) | CPE inhibition
1 | O=C(C[n+]1cc(-c2ccc(F)cc2)n2c1CCC2)Nc1nc(-c2ccccc2)cs1 | 0.55% (inactive)
2 | O=C(CSc1nc2ccccc2s1)NC1CCCc2ccccc21 (configuration not stated) | 0.775% (inactive)
3 | Cc1cc(=O)[nH]c(N/N=C/c2ccc(Br)s2)n1 | inactive
4 | Cc1[nH][nH]c(=O)c1C | 0.36% (inactive)
5 | C=CCNC(=O)c1c(CSc2ccc(Cl)cc2)noc1C(=O)NCc1ccccc1 | 11.2% (active)
6 | O=C(Nc1cc(Cl)cc(Cl)c1)C(c1ccccc1)N1CCCCC1 (configuration not stated) | 3.29% (inactive)
7 | COc1ccc(/C=N/OCC(=O)NC(c2ccccc2)c2ccccc2)cc1OC | 7.42% (inactive)
8 | COc1ccc2[nH]c(O)c(N=NC(=N)N)c2c1 | 0.45% (inactive)
9 | O=C(C[n+]1cc(-c2ccc(Cl)c(Cl)c2)n2c1CCC2)N1c2ccccc2Sc2ccccc21 | 15.1% (active)
10 | O=C(Nc1ccc(N2C(=O)c3cccc4cccc(c34)C2=O)cc1)c1ccc(N2CCCCC2)c([N+](=O)[O-])c1 | 2.95% (inactive)
11 | Cc1nnc(SCC(=O)NC(C)(C)C)n1C1CCCCC1 | inactive
12 | COc1ccccc1NC(c1cccnc1)c1ccc2cccnc2c1O (configuration not stated) | 0.795% (inactive)
13 | Cc1ccc(S(=O)(=O)N2CCN(C(C(=O)Nc3ccc(F)cc3)c3ccccc3)CC2)cc1 (configuration not stated) | 1.1% (inactive)
14 | CCOc1cc(C2Nc3ccccc3C(=O)N2c2ccccc2)c(Br)cc1OCC(=O)O (configuration not stated) | inactive
15 | CCN(Cc1ccccc1)C(=O)C1CCN(C/C(C)=C/c2ccccc2)CC1 | inactive
16 | O=C(Cn1c(COc2ccccc2)nc2ccccc21)Nc1cc(Cl)ccc1Cl | 5.49% (inactive)
17 | CCOC(=O)c1c(CSc2ccc(C)cc2)oc2ccc(O)cc12 | 20.7% (active)
18 | Cc1cc(OCCOCCN(C)C)ccc1Cl | 0.765% (inactive)
19 | CC(C)(C)c1ccc(OCC(=O)N/N=C/c2ccc(N3CCOCC3)cc2)cc1 | 1.86% (inactive)
20 | CC[C@@]12C(=O)N(c3cccc(Br)c3)C(=O)N1[C@H](c1cccc(C)c1)[C@@H]1C(=O)N(Cc3ccccc3)C(=O)[C@@H]12 | 12.7% (active)
21 | O=C1C2C(c3ccccc3)=NN(c3ccccc3)C2C(=O)N1c1ccccc1 (configuration not stated) | inactive

Row | Structure (SMILES) | CPE inhibition
22 | CCOc1ccc(N2C(=O)S/C(=C\c3cccn3C)C2=O)cc1 | inactive
23 | O=C(Nc1nc(-c2ccc(Oc3ccccc3)cc2)cs1)C1=COCCO1 | 10.7% (active)
24 | Fc1ccc2nc(Nc3nc4c(F)cc(F)cc4s3)sc2c1 | 1.16% (inactive)
25 | CNC(=O)/C(C#N)=C/c1c(N(Cc2ccccc2)Cc2ccccc2)nc2ccccn2c1=O | 14.1% (active)
26 | O=[N+]([O-])c1cccc(N/N=C/c2cccc3ccccc23)c1 | 0.555% (inactive)
27 | O=C1c2cccc(OCC(=O)N3CCCc4ccccc43)c2CCN1Cc1ccccc1 | inactive
28 | COc1ccc(-c2cn(-c3ccccc3)c3[n+]2CCS3)cc1 | 7.46% (inactive)
29 | COc1ccc(C2CC(=O)C3=C(C2)Nc2ccccc2NC3c2coc3ccccc3c2=O)cc1OC (configuration not stated) | 51.7% (active)
30 | COc1ccccc1NC(=O)C1=C(C)NC2=C(C(=O)CC(c3ccc(OC)c(OC)c3)C2)C1c1coc2ccccc2c1=O (configuration not stated) | 5.03% (inactive)
31 | O=C(CNC(=O)c1cccc(Cl)c1)N/N=C/C=C/c1ccccc1 | 0.175% (inactive)
32 | CN(C)c1ccc(C(CNS(=O)(=O)c2ccc(F)cc2)c2c[nH]c3ccccc23)cc1 (configuration not stated) | 36.1% (active)
33 | CN(CC(=O)Nc1ccc(S(=O)(=O)N2CCCC2)cc1)Cc1ccc(Cl)cc1 | 0.055% (inactive)
34 | S=c1[nH]nc(COc2ccccc2)n1/N=C/c1cccs1 | inactive
35 | CCOc1cc(/C=N/NC(=O)CSc2nncn2C)ccc1OC(=O)c1ccc(Cl)cc1 | 1.75% (inactive)
36 | O=C(C[n+]1cc(-c2ccccc2)n2c1CCC2)Nc1nc(-c2ccccc2)cs1 | 4.34% (inactive)
37 | O=C(O)CC(CC(=O)O)c1ccsc1 | inactive
38 | Cc1ccc(C)c(S(=O)(=O)Nc2nc(C)c(C(=O)Nc3ccccc3)s2)c1 | inactive
39 | CC(=O)c1cccc(NC(=O)C(OC(=O)c2cccs2)c2ccccc2)c1 (configuration not stated) | 0.01% (inactive)
40 | CCOc1ccc(/C=C/C(=O)NCc2ccccc2)cc1 | inactive
41 | CCOC(=O)C(=NC1CCCCC1)NNc1cccc(C(F)(F)F)c1 | 5.4% (inactive)
42 | Cc1ccc(C(C(=O)NC2CCCCC2)N(Cc2ccccc2)C(=O)Cc2c[nH]c3ccccc23)o1 (configuration not stated) | 24.2% (active)

Row | Structure (SMILES) | CPE inhibition
43 | C=CCn1c(C)cc(C(=O)COC(=O)[C@@H](NC(=O)c2ccccc2Cl)C(C)C)c1C | inactive
44 | CC(=O)c1cccc(NC(=O)CCCOc2ccc(C)cc2)c1 | inactive
45 | O=S(=O)(c1ccc2ccccc2c1)N1CCN(C(=S)Nc2ccc(F)cc2)CC1 | 26.1% (active)
46 | CC12CCC(C(=O)N3CCCc4ccccc43)(OC1=O)C2(C)C (configuration not stated) | 0.12% (inactive)
47 | S=C(Nc1ccc(Oc2ccccc2)cc1)NC1CCCC1 | 0.255% (inactive)
48 | Cc1cccc(C)c1NC1=C(Cl)C(=O)OC1OC(C)C (configuration not stated) | inactive
49 | O=C(COC(=O)/C=C/c1ccc(OC(F)F)cc1)NCc1cccs1 | 0.315% (inactive)
50 | CCCn1c(C(C)Nc2nc(-c3ccc(Cl)c([N+](=O)[O-])c3)cs2)nc2ccccc21 (configuration not stated) | 29.9% (active)
51 | CCN1C(=O)[C@@H]2[C@@H](c3ccc(-c4ccc(Cl)c(Cl)c4)cc3)N3CCC[C@@]3(C(=O)OC)[C@@H]2C1=O | 3.61% (inactive)
52 | Cc1ccc(C)c2[nH]c(=O)c(C(c3nnnn3C(C)(C)C)N3CC=C(c4ccc(F)cc4)CC3)cc12 (configuration not stated) | 26.9% (active)
53 | Cc1c(C)c2ccc(OS(C)(=O)=O)cc2oc1=O | 0.305% (inactive)
54 | N=C1SC(c2ccccc2)C(=O)N1c1ncc(Cc2ccccc2)s1 (configuration not stated) | 0.6% (inactive)
55 | CCOC(=O)c1ccc(NC(=O)c2c(N)n(Cc3ccccc3)c(=O)[nH]c2=O)cc1 | inactive
56 | O=C1c2cccc3c(N4CCOCC4)c([N+](=O)[O-])cc(c23)C(=O)N1c1cccc2ccccc12 | inactive
57 | COc1ccc(N=C2SC(CC(=O)Nc3ccccc3OC)C(=O)N2Cc2ccco2)cc1 (configuration not stated) | 1.94% (inactive)
58 | COC(=O)C1=C(C)N(Cc2ccccc2)C(=O)N[C@H]1c1cccc(F)c1 | 0.125% (inactive)
59 | CC(=O)N1N=C(c2ccc(Br)cc2)CC1c1cn(C)c2ccccc12 (configuration not stated) | 16% (active)
60 | COc1ccc(NCc2ccc([N+](=O)[O-])s2)cc1 | 16.8% (active)
61 | Cc1ccc(C(=O)c2ccccc2C(=O)OCC(=O)NCCc2ccccc2)cc1 | 1.41% (inactive)
62 | O=C(NNC(=S)NCc1ccccc1)c1ccc(OC(F)F)cc1 | 0.96% (inactive)
63 | CCN(CC)c1ccc(/C=N/NC(=S)NCc2ccccc2)c(O)c1 | inactive

Row | Structure (SMILES) | CPE inhibition
64 | O=C(N/N=C/c1ccccn1)C12CC3CC(CC(C3)C1)C2 | inactive
65 | O=C(O)CCCCCn1c(O)c(C=C2N=c3ccccc3=N2)sc1=S | 11.8% (active)
66 | CS(=O)(=O)N1CCN(c2ccc([N+](=O)[O-])c(NCc3ccc(Cl)cc3)c2)CC1 | 1.16% (inactive)
67 | CN(C)c1ccc(P(=O)(Nc2ccccc2)N2CCOCC2)c(NC(=O)c2cccs2)c1 (configuration not stated) | 2.15% (inactive)
68 | Cc1cccc(Nc2nnc(SCC(=O)NC3CCCc4ccccc43)s2)c1C (configuration not stated) | 14.5% (active)
69 | CC1CCCC(NC(=S)NC(=O)c2ccccc2Br)C1C (configuration not stated) | 21.1% (active)
70 | CCN1C(=O)[C@@H]2[C@@H](c3ccc(SC4CCCCC4)cc3)N3CCC[C@@]3(C(=O)OC)[C@@H]2C1=O | 0.855% (inactive)
71 | O=C(Nc1nc2ccccc2s1)c1ccc(N2CCCCC2)c([N+](=O)[O-])c1 | 2.82% (inactive)
72 | CCCCNc1c(-c2cccc(SC(C)CC)c2)nc2ccc(Cl)cn12 (configuration not stated) | 1.45% (inactive)
73 | Cc1ccc(Oc2nc3ccccn3c(=O)c2/C=C(\C#N)C(=O)Nc2c(C)n(C)n(-c3ccccc3)c2=O)c(C)c1 | 0.875% (inactive)
74 | O=C(CNC(c1ccccc1)c1ccccc1)Nc1ccccc1-c1ccccc1 | 25.7% (active)
75 | CC(C)C(=O)NC(=S)Nc1nnn(C)n1 | inactive
76 | CCCCCCCNC(=O)C1(CC2CC(c3ccc(Cl)cc3)=NO2)CCN(C(=O)C2(C)CC2)CC1 (configuration not stated) | 1.24% (inactive)
77 | O=C1c2ccccc2S(=O)(=O)c2cc(C(=O)N3CCN(c4ncccn4)CC3)ccc21 | 0.735% (inactive)
78 | CCCCNC(=O)CCCCC(=O)N/N=C/c1cccc(Cl)c1 | 0.96% (inactive)
79 | CC1=C(C(=O)Nc2ccc(F)c(F)c2)C(c2cccs2)NC(=S)N1 (configuration not stated) | 0.675% (inactive)
80 | Cc1ccc(OCC(=O)Nc2cc(S(=O)(=O)N3CCCCC3)ccc2C)c([N+](=O)[O-])n1 | 3.06% (inactive)
81 | O=C(Oc1ccccc1C(=O)Nc1ccccc1)c1ccccc1Br | 1.84% (inactive)
82 | O=C(COC(=O)Cc1ccsc1)NC(c1ccccc1)c1ccccc1 | inactive
